Laboratory results from PubChem BioAssay (NCATS).
Results filed as inconclusive are left out. Calls of active or inactive are those of the source. Calls follow the shape of the dose curve; as a rule, active = well fitted curve in the direction sought with a large enough effect; inconclusive = small, poorly fitted or top-dose-only effect, or another doubt; inactive = no such curve, though single readings can be large; an effect the other way counts as inactive or inconclusive.

Assays:
[1] = qHTS of pediatric cancer cell lines to identify multiple opportunities for drug repurposing: Primary screen for MG 63 (6-TG R) cells (AID 1347105); settings: MG 63 (6-TG R) viability, CellTiter-Glo, 48 h; series mostly up to 46 µM; also: nearly all actives have a fitted effect of over 50% in size; as to activity change, negative = cytotoxic: % is scaled to controls: 0 for no effect and ±100 for the full control effect
How it was run: (§1)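 ATP-based luminescence (CellTiter-Glo) quantifies viability after a 48-hour exposure. Compounds are dosed across 8 or 11 final concentrations; DMSO and 2.3 µM bortezomib serve as controls.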

[2] = qHTS of pediatric cancer cell lines to identify multiple opportunities for drug repurposing: Primary screen for control Hh wild type fibroblast cells (AID 1347106); settings: Hh wild-type fibroblast viability, CellTiter-Glo luminescence, 48 h; series mostly up to 46 µM; also: nearly all actives have a fitted effect of over 55% in size;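 as to activity change, negative = cytotoxic: % is scaled to controls: 0 for no effect and ±100 for the full control effect; a drop in luminescence marks cytotoxicity and a rise apparent proliferation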
How it was run: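 Viability after 48 h compound treatment at 37C, 500-1,000 cells/well, read as ATP luminescence with CellTiter-Glo. Primary screens used 11-point (MIPE, 0.78 nM-46 µM) or 8-point (NPC, 0.59 nM-46 µM) final concentrations; follow-up screens used 11-point dilutions.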

[3] = qHTS of pediatric cancer cell lines to identify multiple opportunities for drug repurposing: Primary screen for Rh30 cells (AID 1347107); settings: Rh30 rhabdomyosarcoma viability, CellTiter-Glo luminescence, 48 h; series mostly up to 46 µM; also: nearly all actives have a fitted effect of over 75% in size; as to activity change, negative = cytotoxic: % is scaled to controls: 0 for no effect and ±100 for the full control effect
How it was run: (§2)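 Cells (500-1,000/well) rested 5 h, then received compounds for 48 h; metabolically active cells were measured by CellTiter-Glo luminescence. Final concentrations spanned up to 46 µM (MIPE, 11-point) or 0.59 nM-46 µM (NPC, 8-point) in primary screens, 11-point in follow-ups.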

[4] = qHTS of pediatric cancer cell lines to identify multiple opportunities for drug repurposing: Primary screen for Rh41 cells (AID 1347108); settings: Rh41 rhabdomyosarcoma viability, CellTiter-Glo luminescence, 48 h; series mostly up to 46 µM; also: nearly all actives have a fitted effect of over 70% in size;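 as to activity change, negative = cytotoxic: luminescence drop marks cytotoxic hits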
How it was run: as §1

[5] = qHTS of pediatric cancer cell lines to identify multiple opportunities for drug repurposing: Confirmatory screen for NB1643 cells (AID 1347109); settings: NB1643 neuroblastoma cell viability; series mostly up to 45.9 µM; also: nearly all actives have a fitted effect of over 45% in size;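 as to activity change, negative = cytotoxic: plate controls were DMSO for no effect and bortezomib for full effect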
How it was run: as §2

[6] = qHTS of pediatric cancer cell lines to identify multiple opportunities for drug repurposing: Confirmatory screen for A673 cells (AID 1347110); settings: A673 Ewing sarcoma cell viability; series mostly up to 45.9 µM;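 also: cells exposed to compound for 48 h before the viability read; nearly all actives have a fitted effect of over 65% in size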
How it was run: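 Forty-eight-hour viability assay. Follow-up compounds ran at 11-point dilutions; positive control bortezomib at 2.3 uM final, neutral control DMSO.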

[7] = qHTS of pediatric cancer cell lines to identify multiple opportunities for drug repurposing: Confirmatory screen for SK-N-MC cells (AID 1347111); settings: SK-N-MC cell viability; series mostly up to 45.9 µM;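 also: cells exposed to compound for 48 h before the readout; nearly all actives have a fitted effect of over 70% in size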;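 as to activity change, negative = cytotoxic: plate controls were DMSO for no effect and bortezomib for full effect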
How it was run: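 Seed 500-1,000 cells/well; rest 5 h at 37 degrees C. Pin-transfer compounds, 11-point titration. Incubate 48 h. Add CellTiter-Glo, 15 min RT, read luminescence.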

[8] = qHTS of pediatric cancer cell lines to identify multiple opportunities for drug repurposing: Confirmatory screen for BT-12 cells (AID 1347112); settings: BT-12 rhabdoid tumor cells, viability; series mostly up to 45.9 µM; also: nearly all actives have a fitted effect of over 55% in size; as to activity change, negative = cytotoxic: % is scaled to controls: 0 for no effect and ±100 for the full control effect
How it was run: as §2

[9] = qHTS of pediatric cancer cell lines to identify multiple opportunities for drug repurposing: Confirmatory screen for DAOY cells (AID 1347114); settings: DAOY medulloblastoma cells viability, cytotoxicity qHTS; series mostly up to 45.9 µM; also: nearly all actives have a fitted effect of over 65% in size; as to activity change, negative = cytotoxic: % is scaled to controls: 0 for no effect and ±100 for the full control effect
How it was run: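 Viability measured as metabolically active cells via CellTiter-Glo luminescence following 48 hours of compound exposure, 11-point dilutions in confirmatory testing. 500-1,000 cells/well plated 5 hours before dosing; controls were DMSO and 2.3 µM bortezomib.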

[10] = qHTS of pediatric cancer cell lines to identify multiple opportunities for drug repurposing: Confirmatory screen for LAN-5 cells (AID 1347113); settings: LAN-5 neuroblastoma cell viability; series mostly up to 45.9 µM; also: nearly all actives have a fitted effect of over 65% in size
How it was run: as §2
Potency is read from the fitted curve at half-maximal effect.

CCN(CCO)CCCC(C)Nc1ccnc2cc(Cl)ccc12 (configuration not stated)
inactive: activity change, negative = cytotoxic [1] 6.76% [at 4.84 µM] | Potency [2] | Potency [3] | Potency [4] | Potency [5] | Potency [6] | Potency [7] | Potency [8] | Potency [9]

CC1=C(C)C(=O)C(C(CCCCCC(=O)O)c2ccccc2)=C(C)C1=O (configuration not stated)
inactive: Potency [1] | Potency [2] | Potency [3] | Potency [4]

COc1ccccc1N1CCN(CCN(C(=O)C2CCCCC2)c2ccccn2)CC1
inactive: Potency [1] | Potency [2] | Potency [3] | Potency [4]

Cc1ccc(Nc2nccc(N(C)c3ccc4c(C)n(C)nc4c3)n2)cc1S(N)(=O)=O
active: Potency [1] 66.8 nM | Potency [7] 18500 nM
inactive: Potency [2] | Potency [3] | Potency [10]

O=C(CCc1ccc(O)cc1)c1c(O)cc(O)cc1O
inactive: Potency [1] | Potency [2] | Potency [3] | Potency [4] | Potency [5] | Potency [6] | Potency [7] | Potency [8] | Potency [10]

C[C@@H](N)C1CCC(C(=O)Nc2ccncc2)CC1 (some centres not stated)
inactive: Potency [1] | Potency [2] | Potency [3] | Potency [4]

CS(=O)(=O)OCCCCOS(C)(=O)=O
active: Potency [6] 16500 nM
inactive: Potency [1] | Potency [2] | Potency [3] | Potency [4] | Potency [5] | Potency [8] | Potency [9]

O=C(NC(Cc1cc(=O)[nH]c2ccccc12)C(=O)O)c1ccc(Cl)cc1 (configuration not stated)
inactive: Potency [1] | Potency [2] | Potency [3] | Potency [4]

O=C1c2c(O)cc(O)cc2OC(c2ccc(O)c(O)c2)C1O (configuration not stated)
inactive: Potency [1] | Potency [2] | Potency [3] | Potency [4] | Potency [5] | Potency [6] | Potency [7] | Potency [8] | Potency [10] | Potency [9]

Cn1c(NCCN(CCO)CCCc2ccc([N+](=O)[O-])cc2)cc(=O)n(C)c1=O
inactive: Potency [1] | Potency [2] | Potency [3] | Potency [4]

C=C(c1ccc(C(=O)O)cc1)c1cc2c(cc1C)C(C)(C)CCC2(C)C
inactive: Potency [1] | Potency [2] | Potency [3] | Potency [4] | Potency [5] | Potency [6] | Potency [8] | Potency [10] | Potency [9]

CC(C)C[C@H](NC(=O)[C@H](Cc1ccccc1)NC(=O)c1cnccn1)B(O)O
active: Potency [1] 23.5 nM | Potency [2] 74.3 nM | Potency [3] 93.5 nM | Potency [4] 29.6 nM | Potency [5] 36.9 nM | Potency [6] 46.5 nM | Potency [7] 13.1 nM | Potency [8] 46.5 nM | Potency [10] 32.9 nM | Potency [9] 13.1 nM

COc1cc(C(C)=O)ccc1OCCCN1CCC(c2noc3cc(F)ccc23)CC1
inactive: Potency [1] | Potency [2] | Potency [3] | Potency [4] | Potency [5] | Potency [6]

CNC[C@H](O)c1ccc(O)c(O)c1
inactive: Potency [1] | Potency [2] | Potency [3] | Potency [4]

c1cnc2cc3c(cc2n1)C1CNCC3C1
inactive: Potency [1] | Potency [2] | Potency [3] | Potency [4] | Potency [5] | Potency [6] | Potency [7] | Potency [8] | Potency [10] | Potency [9]

CN(C)c1ccc(O)c2c1C[C@H]1C[C@H]3[C@H](N(C)C)C(=O)C(C(N)=O)=C(O)[C@@]3(O)C(=O)C1=C2O
inactive: Potency [1] | Potency [2] | Potency [3] | Potency [4] | Potency [5] | Potency [6] | Potency [8] | Potency [10]

CCCOc1ccc2nc(NC(=O)OC)[nH]c2c1
active: Potency [6] 1170 nM | Potency [7] 1310 nM | Potency [8] 4140 nM | Potency [9] 928 nM
inactive: Potency [2] | Potency [3]

C[C@H](Cc1ccc(O)c(O)c1)[C@@H](C)Cc1ccc(O)c(O)c1
inactive: Potency [2]
active: Potency [4] 11800 nM

CC(C)c1ccc2c(c1)c(SC(C)(C)C)c(CC(C)(C)C(=O)O)n2Cc1ccc(Cl)cc1
inactive: Potency [2]
